High-throughput results: PubChem BioAssay, National Center for Advancing Translational Sciences (NCATS)
Only some compounds are listed: those with a hit (about 7.5% of all), similar ones and a draw of the others.
ELG1 genotox: induces genotoxicity in HEK293T cells with luciferase-tagged ELG1. Potency, µM (highest dose often 46 µM), inactives show at the highest dose activity change, positive = activation, actives largely listed as activators. actives 1.3% (n = 330,000). HEK293T ELG1-luciferase reporter, luminescence, 16 h. AID 504466; also: % of control where 0% means no effect; nearly all actives have a fitted effect of over 60% in size
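Luminescence read-out: rising ELG1-luciferase signal, reflecting elevated ELG1 protein under genetic stress, flags genotoxic compounds. Cells were treated for 16 hr at 37 °C before ONE-Glo detection.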
Rab9 prom act: activators of Rab9 promoter; actives 2.8% (n = 320,000); AID 485297; Huh7 Rab9 promoter-luciferase reporter, luminescence, 24 h; Potency, µM (series often up to 9.22 µM), inactives show top-dose activation, negative = inhibition, usual class: activators; also: % of control where 0% means no effect; nearly all actives have a fitted effect of over 60% in size
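Quantitative HTS format; Huh7 Rab9-luciferase reporter cells (1500/well) receive compound 2 h post-plating, incubate 24 h at 37 °C, then get luciferase reagent for 10 min before luminescence reading.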
SMN2 splice up: enhancers of SMN2 splice variant expression; actives 2.8% (n = 210,000); AID 1458; HEK293 SMN2-luciferase splicing reporter, luminescence, 30-36 h; Potency, µM (series often up to 46.1 µM), inactives show at the highest dose activity change, positive = activation, most hits filed as activators; also: % of control where 0% means no effect; nearly all actives have a fitted effect of over 55% in size
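HEK293 cells carry an SMN2 minigene-luciferase reporter in which exon 7 inclusion puts luciferase in frame. Cells were seeded at 2000 cells/well, attached for 10-12 hours, then exposed to compounds for 30-36 hours at 37C before ONE-Glo luminescence.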
NPC1 promoter act: activators of NPC1 promoter; Huh7 NPC1 promoter luciferase reporter, 24 h; Potency, µM (doses to about 9.22 µM), without a hit: at the highest dose activation, actives largely listed as activators; actives 2.4% (n = 320,000); AID 485313; also: % of control where 0% means no effect; nearly all actives have a fitted effect of over 60% in size
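Stable NPC1-promoter luciferase Huh7 line; cpd (DMSO) 24 h, 37 °C, 5% CO2; Amplite luciferase reagent 10 min RT; luminescence readout. qHTS format.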
FLuc counter: inhibits or activates purified firefly luciferase, miR-21 counter-screen; P08659; purified FLuc, Km substrates, luminescence inhibition; Potency, µM (series often up to 57.5 µM), for inactives: top-dose activity change, negative = inhibition, actives largely listed as inhibitors; actives 6.9% (n = 360,000); AID 588342;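 also: plate controls were vehicle for no effect and reference inhibitor for full effect; nearly all actives have a fitted effect of over 55% in size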
Target sequence (P08659 whole entry, looked up): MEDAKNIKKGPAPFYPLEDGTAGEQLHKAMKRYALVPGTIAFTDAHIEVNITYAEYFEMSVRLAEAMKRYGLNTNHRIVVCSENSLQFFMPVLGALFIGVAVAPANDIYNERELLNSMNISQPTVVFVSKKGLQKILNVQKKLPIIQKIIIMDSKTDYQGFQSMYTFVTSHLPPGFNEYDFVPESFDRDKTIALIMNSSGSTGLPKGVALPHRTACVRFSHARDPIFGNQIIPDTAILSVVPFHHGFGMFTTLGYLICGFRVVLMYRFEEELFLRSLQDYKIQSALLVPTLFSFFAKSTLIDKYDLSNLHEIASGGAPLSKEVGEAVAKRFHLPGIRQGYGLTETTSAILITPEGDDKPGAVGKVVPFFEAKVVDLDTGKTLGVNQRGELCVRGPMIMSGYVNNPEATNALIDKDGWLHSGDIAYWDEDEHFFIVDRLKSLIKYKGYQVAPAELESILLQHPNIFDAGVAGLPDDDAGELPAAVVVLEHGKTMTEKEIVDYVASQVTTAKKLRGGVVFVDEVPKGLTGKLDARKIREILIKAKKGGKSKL
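Biochemical qHTS of compounds, final roughly 60 µM downward over six points, against 10 nM purified firefly luciferase using Km concentrations of substrates (10 uM D-luciferin, 10 uM ATP) in Tris acetate pH 7.5 buffer; luminescence output.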
* hit, by the source's call; ? = inconclusive; nt = not tested or not shown; [ ] = remark or other dose. Calls follow the shape of the dose curve; as a rule, active = well fitted curve in the direction sought with a large enough effect; inconclusive = small, poorly fitted or top-dose-only effect, or another doubt; inactive = no such curve, though single readings can be large; an effect the other way counts as inactive or inconclusive. Potency is read from the fitted curve at half-maximal effect.

SMILES	ELG1 genotox	Rab9 prom act	SMN2 splice up	NPC1 promoter act	FLuc counter
O=C(O)C1CC=CCC1C(=O)c1ccccc1 (configuration not stated)	-0.9%	2.4%	13.7%	-1.6%	-0.4%
NC(=O)c1nnn(-c2ccccc2)c1N	-0.8%	0.0%	6.5%	-1.1%	-1.1%
Brc1ccc2nc(-c3c[nH]c4ccccc34)cn2c1	?	1µM*	10µM*	2.24µM*	1.51µM*
C=CCNC(=O)COCc1cc(-c2ccc3c(c2)OCO3)on1	7.5%	24.8%	nt	23.7%	?
CCc1ccc(C2=C(C)C(N3CCC(C(=O)Nc4cccc(OC)c4)CC3)=NS2(=O)=O)cc1	nt	nt	nt	nt	-4.1%
Cc1ccccc1CSCC(=O)c1c(N)n(C)c(=O)n(C)c1=O	?	?	-3.7%	0.2%	-13.9%
CCOCCCNC(=O)c1ccc(OC)cc1	?	28.7%	28.2µM*	13.8%	2.8%[2.3 µM]
O=C(c1cnn2c1NC(=C1CC1)C=C2C(F)F)N(C1CCCCC1)C1CCCCC1	nt	nt	nt	nt	0.8%
COc1cccc(-c2noc(-c3cc(C(C)C)[nH]n3)n2)c1OC	nt	nt	nt	nt	16.9µM*
Cc1nn(C)c(Cl)c1/C=N/OC(=O)c1ccccc1	1.5%	-2.3%	-0.3%	-2.8%	12µM*
O=C1C2=C(c3ccccc31)[N+](=O)[C@@H]1CCCC[C@@H]1N2[O-]	10.7%	27.6%	3.9%	16.9%	0.5%
CCCOc1ccc(C(=O)NC(C)C(=O)O)cc1 (configuration not stated)	6.5%	-6.9%	1.1%	2.4%	-8.8%
Cc1ccc2nc(-c3ccccc3)cc(C(=O)NCC3CCCO3)c2c1 (configuration not stated)	-7.7%	1.4%	nt	-1.5%	5.36µM*
COCC(=O)Nc1ccc(S(=O)(=O)Nc2nccs2)cc1	-6.0%	-3.3%	nt	1.7%	-2.1%
Cc1ccccc1C(=O)Oc1ccc2ccc(O)cc2c1	5.8µM*	-3.0%	nt	?	6.75µM*
CCOc1ccc(OCCSc2nc(N)cc(=O)[nH]2)cc1	4.1%	15.4%	nt	13.1%	?
CCCN1C(=O)/C(=C/c2ccc(C)s2)NC1=S	-5.8%	-6.6%	-4.2%	-2.3%	26.9µM*
CCOc1cc(/C=N/Nc2nn3cnnc3c3ccccc23)ccc1O	8.3%	17.9%	nt	25.3%	5.36µM*
O=c1[nH]c2ccccc2cc1-c1noc(-c2cccnc2)n1	-2.0%	24.0%	-5.2%	23.0%	?
Cc1ccc(NC(=O)COC(=O)C2CC2)cc1Cl	2.6%	1.0%	nt	-2.3%	15.1µM*
Cc1ccc(OCCOc2cccc3ccc(C)nc23)c([N+](=O)[O-])c1	-0.4%	2.2%	18.0%	5.9%	21.3µM*
COc1cc(OC)c(C(=O)Nc2cccnc2)cc1OC	1.7%	8.5%	nt	2.8%	?
CCC(Oc1ccccc1)C(=O)Nc1ccc(-c2nnc(-c3ccco3)o2)cc1 (configuration not stated)	11.0%	?	11.2µM*	?	-11.5%
Cc1ccccc1CN1CCN(c2nc3ccccc3s2)CC1	20.6µM*	1.41µM*	nt	1.58µM*	4.78µM*
CCOC(=O)C1CCN(C(=O)c2cn(-c3ccccc3)nc2-c2cccnc2)CC1	0.8%	3.5%	-2.1%	1.3%	13.5µM*
SMILES	ELG1 genotox	Rab9 prom act	SMN2 splice up	NPC1 promoter act	FLuc counter
Cc1ccc(-c2nc(N/N=C/c3cccc([N+](=O)[O-])c3)c3ccccc3n2)cc1	-0.2%	-3.1%	4.6%	?	0.536µM*
CCN(CC)CCNCC(O)(c1ccc(Cl)cc1)c1ccc(Cl)cc1	-8.3%	-3.9%	-15.6%	-2.6%	0.1%
Cc1ccc(C(=O)Oc2cc(-c3ccccc3)no2)cc1	-0.1%	0.5%	4.3%	-2.8%	-4.5%
Cc1cc(C(=O)CSc2ccc(Cl)cc2)cc(C)c1OC(=S)N(C)C	?	?	-8.6%	2.82µM*	9.53µM*
COc1ccc(CNC(=O)CN(C)S(=O)(=O)c2ccc3c(c2)n(C)c(=O)c(=O)n3C)cc1	1.6%	-1.5%	nt	-0.9%	-1.1%
CC(Oc1ccccc1)C(=O)Nc1cccc(-c2nc3ccccc3[nH]2)c1 (configuration not stated)	-4.5%	-0.5%	nt	-0.4%	12µM*
Cc1ccc(N2C(=O)c3ccccc3C2O)nc1 (configuration not stated)	?	0.282µM*	0.562µM*	?	1.51µM*
CCCC(=O)NC(=S)Nc1ccc(N2CCOCC2)c(Cl)c1	3.6%	-6.1%	-0.8%	-1.3%	?
COc1ccc2c(=O)c(C(=O)NCCc3ccccc3)c[nH]c2c1	10.9%	?	nt	?	16.9µM*
CCOC(=O)c1c(Nc2ccc(O)cc2)nnc(-c2ccccc2)c1-c1ccccc1	nt	nt	0.0%	nt	-3.3%
O=C(CNC(=O)c1ccccc1F)Nc1ccncc1	1.2%	-2.5%	nt	0.9%	-1.0%
O=C(COc1ccc(F)cc1Br)N1CCc2ccccc21	1.58µM*	0.631µM*	11.2µM*	2.82µM*	0.757µM*
CCCSCCCNC(=O)C1CCCN(C(=O)c2cnn(-c3ccccc3)c2-n2cccc2)C1 (configuration not stated)	nt	nt	-1.5%	nt	-13.3%
Cc1ccccc1C(=O)Nc1ccc(C(=O)N/N=C/c2ccncc2)cc1	8.4%	0.6%	-23.2%	7.0%	-16.9%
O=C(Nc1cc(-c2nc3ccccc3s2)ccc1Cl)c1ccc2c(c1)OCO2	6.5%	1.0%	8.1%	-0.7%	10.7µM*
Cc1snc(SCC(=O)c2ccc(Cl)cc2)c1C#N	10.3%	?	-3.4%	?	?
O=C(Nc1ccc2[nH]ncc2c1)c1ccccc1Cl	?	3.55µM*	nt	3.98µM*	9.53µM*
COc1ccc(/C=C2/C(=O)N(c3cccc(F)c3)N=C2C)c(OC)c1	-6.0%	-0.1%	nt	2.1%	?
Cc1onc(-c2ccccc2)c1-c1csc(N/N=C/c2ccccc2)n1	-7.5%	0.3%	nt	-2.0%	-8.6%
CCOC(=O)N1CCN(C(=O)CSCC(=O)Nc2nc(-c3ccc(-c4ccccc4)cc3)cs2)CC1	2.59µM*	?	-1.5%	?	-16.1%
CC(=O)N1N=C(c2cccc(Cl)c2)OC1c1ccc(C(C)C)cc1 (configuration not stated)	18.4µM*	23.1%	4.2%	16.5%	23.9µM*
Cc1cc(Oc2cc(N)cc([N+](=O)[O-])c2)ccc1Cl	3.9%	0.5%	-14.9%	-4.0%	-0.2%
COc1ccc2cc3cc(C(=O)N(C)C4CCCCC4)oc3nc2c1	?	2.24µM*	nt	2.24µM*	7.57µM*
Cc1nc2ccccc2cc1OCc1ccc(Cl)cc1	-6.4%	-22.7%	-75.5%	-14.2%	?
CC(=O)Nc1ccc(Cl)c(-c2nc3ncccc3o2)c1	2.5%	-5.5%	nt	-0.4%	1.4%
CCN(CC)CCn1c(=N)n(CC(O)COc2cccc(C)c2)c2ccccc21 (configuration not stated)	-9.8%	-14.3%	-92.0%	-3.4%	-0.5%
O=[N+]([O-])c1ccccc1S(=O)(=O)N1CCN(CC2CC3C=CC2C3)CC1 (configuration not stated)	-1.8%	-1.7%	-8.7%	-6.3%	-0.1%
CCOc1ncccc1C(=O)Nc1ccc2c(C)cc(=O)oc2c1	2.0%	?	-11.3%	3.55µM*	-0.2%
NC(=O)c1ccsc1NC(=O)C1CCCCC1	15.0%	-7.2%	-15.9%	6.6%	-20.5%
